From publication PMC7862700, “An all-to-all approach to the identification of sequence-specific readers for epigenetic DNA modifications on cytosine” come the findings set out here.

Common to all, as to test: DAPPL (digital affinity profiling via proximity ligation, sequencing); 10 mM Tris-HCl pH 7.5, 50 mM NaCl, 1 mM DTT, 4% glycerol, room temperature, 30 min; GST-TFs on glutathione beads, 16-mer random dsDNA library, 0.1% formaldehyde crosslink after washing; high values mean tight binding
The target in one assay is T1, FEV (Homo sapiens, UniProt Q99581 1-238).
T1 sequence: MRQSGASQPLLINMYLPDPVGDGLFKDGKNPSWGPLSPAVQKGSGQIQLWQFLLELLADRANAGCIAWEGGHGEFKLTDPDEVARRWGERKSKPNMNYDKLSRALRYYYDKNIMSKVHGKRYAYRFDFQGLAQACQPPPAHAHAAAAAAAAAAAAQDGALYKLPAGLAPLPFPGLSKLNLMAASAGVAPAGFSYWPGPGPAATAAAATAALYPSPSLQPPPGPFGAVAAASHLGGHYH
To be noted: protein: recombinant; tags: N-terminal GST; dsDNA, one strand shown. The method in brief: (§1)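 Binding signal is defined as a hexamer's read frequency for one factor over its frequency for the tag-only sample. To obtain reads, GST-fused human transcription factors were expressed in yeast, captured on glutathione beads, barcoded with DNA and pooled with that sample. Pools met 200 nmole of a 16-mer random double-stranded DNA library in Tris/NaCl/DTT/glycerol buffer for 30 min at room temperature before washing, 0.1% formaldehyde crosslinking, proximity ligation (BsaI/T4 ligase, 1 h, 37 °C), PCR and Illumina NextSeq500 sequencing.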

The target in the next assay is ETV5 (Homo sapiens, UniProt P41161 1-510). To be noted: protein: recombinant; tags: N-terminal GST; dsDNA, one strand shown. The method in brief: as §1
Another assay has as its target HSF1 (Homo sapiens, UniProt Q00613 1-529). To be noted: protein: recombinant; tags: N-terminal GST; chain copies: 3; dsDNA, one strand shown. The method in brief:
as §1

The target of the next assay is T2, SPIC (Homo sapiens, UniProt Q8N5J4 1-248).
T2 sequence: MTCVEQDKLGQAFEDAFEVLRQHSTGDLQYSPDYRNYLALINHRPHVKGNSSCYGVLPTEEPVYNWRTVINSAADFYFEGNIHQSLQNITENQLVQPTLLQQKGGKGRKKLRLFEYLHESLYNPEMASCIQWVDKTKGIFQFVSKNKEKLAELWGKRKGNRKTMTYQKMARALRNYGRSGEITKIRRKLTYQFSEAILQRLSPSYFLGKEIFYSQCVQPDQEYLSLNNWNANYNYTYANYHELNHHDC
Particulars: protein: recombinant; tags: N-terminal GST; dsDNA, one strand shown. The method in brief:
as §1

A further assay addresses ELF4 (Homo sapiens, UniProt Q99607 1-663). To be noted: protein: recombinant; tags: N-terminal GST; dsDNA, one strand shown. The gist of the method:
as §1

Another assay concerns the target T3, ELK4 (Homo sapiens, UniProt P28324-2 1-405).
T3 sequence: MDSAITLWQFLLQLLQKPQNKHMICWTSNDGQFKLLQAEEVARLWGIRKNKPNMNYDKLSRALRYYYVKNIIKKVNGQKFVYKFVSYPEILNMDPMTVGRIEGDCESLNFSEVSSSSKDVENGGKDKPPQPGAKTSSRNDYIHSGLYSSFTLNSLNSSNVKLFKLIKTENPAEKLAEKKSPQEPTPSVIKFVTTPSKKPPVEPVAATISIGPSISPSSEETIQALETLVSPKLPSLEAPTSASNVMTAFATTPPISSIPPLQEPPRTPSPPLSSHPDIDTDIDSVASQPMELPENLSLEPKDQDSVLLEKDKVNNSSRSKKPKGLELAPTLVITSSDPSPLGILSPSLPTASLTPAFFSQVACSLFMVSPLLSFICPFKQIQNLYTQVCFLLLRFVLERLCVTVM
To be noted: protein: recombinant; tags: N-terminal GST; dsDNA, one strand shown. The gist of the method:
as §1

In another assay the target is T4, ETV2 (Homo sapiens, UniProt O00321 1-342).
T4 sequence: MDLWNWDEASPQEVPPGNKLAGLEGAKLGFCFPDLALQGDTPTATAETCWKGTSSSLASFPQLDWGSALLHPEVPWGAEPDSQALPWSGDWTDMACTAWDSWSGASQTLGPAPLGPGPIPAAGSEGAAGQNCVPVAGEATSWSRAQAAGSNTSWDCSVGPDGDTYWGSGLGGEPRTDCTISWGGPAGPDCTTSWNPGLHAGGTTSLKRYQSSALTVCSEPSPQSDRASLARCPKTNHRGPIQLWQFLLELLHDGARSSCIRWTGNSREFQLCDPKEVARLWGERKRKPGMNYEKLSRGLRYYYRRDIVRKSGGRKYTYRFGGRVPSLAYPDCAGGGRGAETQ
To be noted: protein: recombinant; tags: N-terminal GST; dsDNA, one strand shown. The method in brief: as §1

The target in another assay is T5, ELF3 (Homo sapiens, UniProt P78545 1-371).
T5 sequence: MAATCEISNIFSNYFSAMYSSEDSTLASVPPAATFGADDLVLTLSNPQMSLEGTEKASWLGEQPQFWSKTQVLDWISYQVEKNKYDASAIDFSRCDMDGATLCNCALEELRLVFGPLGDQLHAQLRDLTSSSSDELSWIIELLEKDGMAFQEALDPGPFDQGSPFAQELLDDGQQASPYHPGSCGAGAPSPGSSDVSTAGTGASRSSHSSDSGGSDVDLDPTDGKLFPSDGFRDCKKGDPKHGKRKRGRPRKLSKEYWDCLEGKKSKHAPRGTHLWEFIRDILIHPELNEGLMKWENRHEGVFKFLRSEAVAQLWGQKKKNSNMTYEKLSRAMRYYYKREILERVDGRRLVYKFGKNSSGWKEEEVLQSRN
Particulars: protein: recombinant; tags: N-terminal GST; dsDNA, one strand shown. The method in brief:
as §1

The next assay has as its target CRX (Homo sapiens, UniProt O43186 1-299). Particulars: protein: recombinant; tags: N-terminal GST; dsDNA, one strand shown. The method in brief:
as §1

Another assay has as its target ETV1 (Homo sapiens, UniProt P50549 1-477). To be noted: protein: recombinant; tags: N-terminal GST; dsDNA, one strand shown. The method in brief:
as §1

Another assay deals with T6, ERF (Homo sapiens, UniProt P50548 1-548).
T6 sequence: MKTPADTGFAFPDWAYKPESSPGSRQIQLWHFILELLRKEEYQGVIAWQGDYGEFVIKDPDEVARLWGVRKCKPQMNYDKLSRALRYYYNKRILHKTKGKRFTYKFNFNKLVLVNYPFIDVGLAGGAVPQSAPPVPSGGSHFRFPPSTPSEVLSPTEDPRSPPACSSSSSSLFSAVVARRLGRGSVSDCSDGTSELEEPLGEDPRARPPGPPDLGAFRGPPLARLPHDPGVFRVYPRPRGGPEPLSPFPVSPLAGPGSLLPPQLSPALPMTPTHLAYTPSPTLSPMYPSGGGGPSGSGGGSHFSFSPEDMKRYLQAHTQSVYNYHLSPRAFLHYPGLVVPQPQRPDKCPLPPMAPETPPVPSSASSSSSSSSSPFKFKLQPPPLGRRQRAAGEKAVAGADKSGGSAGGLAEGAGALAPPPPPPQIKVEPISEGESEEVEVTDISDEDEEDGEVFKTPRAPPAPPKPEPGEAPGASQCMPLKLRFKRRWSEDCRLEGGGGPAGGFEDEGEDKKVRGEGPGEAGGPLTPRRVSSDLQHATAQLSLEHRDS
To be noted: protein: recombinant; tags: N-terminal GST; dsDNA, one strand shown. The gist of the method: as §1

In a further assay the target is T7, ETV3L (Homo sapiens, UniProt Q6ZN32 1-361).
T7 sequence: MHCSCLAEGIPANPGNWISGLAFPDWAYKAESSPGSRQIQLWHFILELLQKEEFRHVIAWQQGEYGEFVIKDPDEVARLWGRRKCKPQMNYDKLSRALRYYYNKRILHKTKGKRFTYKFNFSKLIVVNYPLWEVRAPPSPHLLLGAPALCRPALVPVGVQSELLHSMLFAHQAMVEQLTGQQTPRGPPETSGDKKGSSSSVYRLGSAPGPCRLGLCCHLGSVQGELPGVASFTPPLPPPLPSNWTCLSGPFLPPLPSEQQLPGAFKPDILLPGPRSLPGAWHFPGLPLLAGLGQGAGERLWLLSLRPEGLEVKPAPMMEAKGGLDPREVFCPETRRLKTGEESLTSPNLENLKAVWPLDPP
Particulars: protein: recombinant; tags: N-terminal GST; dsDNA, one strand shown. The method in brief:
as §1

The target of the next assay is T8, ETS2 (Homo sapiens, UniProt P15036 1-469).
T8 sequence: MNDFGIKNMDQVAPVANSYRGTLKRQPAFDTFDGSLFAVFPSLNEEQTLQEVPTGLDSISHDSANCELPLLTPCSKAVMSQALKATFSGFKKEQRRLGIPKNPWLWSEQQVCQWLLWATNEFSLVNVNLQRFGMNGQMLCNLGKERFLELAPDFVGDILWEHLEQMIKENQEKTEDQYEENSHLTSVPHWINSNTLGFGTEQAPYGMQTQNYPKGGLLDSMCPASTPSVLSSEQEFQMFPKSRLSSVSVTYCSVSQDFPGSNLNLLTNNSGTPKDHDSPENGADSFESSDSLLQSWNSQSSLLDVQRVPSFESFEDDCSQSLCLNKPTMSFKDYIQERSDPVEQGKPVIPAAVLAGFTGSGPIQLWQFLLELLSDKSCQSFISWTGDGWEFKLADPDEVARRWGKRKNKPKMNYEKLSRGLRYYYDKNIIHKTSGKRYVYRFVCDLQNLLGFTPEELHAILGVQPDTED
To be noted: protein: recombinant; tags: N-terminal GST; dsDNA, one strand shown. The method in brief:
as §1

The next assay addresses T9, SPDEF (Homo sapiens, UniProt O95238 1-335).
T9 sequence: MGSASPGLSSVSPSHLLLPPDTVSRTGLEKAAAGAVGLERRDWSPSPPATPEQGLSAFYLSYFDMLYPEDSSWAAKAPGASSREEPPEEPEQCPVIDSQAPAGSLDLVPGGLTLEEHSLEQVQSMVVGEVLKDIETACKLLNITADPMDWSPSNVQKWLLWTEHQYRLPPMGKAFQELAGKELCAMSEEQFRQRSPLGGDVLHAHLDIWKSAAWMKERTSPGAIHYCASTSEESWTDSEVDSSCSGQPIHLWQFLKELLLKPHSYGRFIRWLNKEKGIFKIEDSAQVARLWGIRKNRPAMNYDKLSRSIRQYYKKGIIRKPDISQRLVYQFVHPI
Particulars: protein: recombinant; tags: N-terminal GST; dsDNA, one strand shown. The gist of the method:
as §1

For another assay, the target named is T10, ETV7 (Homo sapiens, UniProt Q9Y603 1-341).
T10 sequence: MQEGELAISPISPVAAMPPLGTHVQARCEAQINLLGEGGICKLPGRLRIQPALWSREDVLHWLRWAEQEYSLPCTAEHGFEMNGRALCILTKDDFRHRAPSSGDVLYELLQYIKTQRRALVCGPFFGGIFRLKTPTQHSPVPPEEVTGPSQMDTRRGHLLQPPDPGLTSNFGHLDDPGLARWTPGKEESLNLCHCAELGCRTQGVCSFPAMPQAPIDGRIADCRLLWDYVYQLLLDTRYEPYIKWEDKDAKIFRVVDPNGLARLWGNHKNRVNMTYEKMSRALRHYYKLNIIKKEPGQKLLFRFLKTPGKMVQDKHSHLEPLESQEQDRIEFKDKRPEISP
To be noted: protein: recombinant; tags: N-terminal GST; dsDNA, one strand shown. The gist of the method:
as §1

The next assay has as its target T11, ELF5 (Homo sapiens, UniProt Q9UKW6-2 1-255).
T11 sequence: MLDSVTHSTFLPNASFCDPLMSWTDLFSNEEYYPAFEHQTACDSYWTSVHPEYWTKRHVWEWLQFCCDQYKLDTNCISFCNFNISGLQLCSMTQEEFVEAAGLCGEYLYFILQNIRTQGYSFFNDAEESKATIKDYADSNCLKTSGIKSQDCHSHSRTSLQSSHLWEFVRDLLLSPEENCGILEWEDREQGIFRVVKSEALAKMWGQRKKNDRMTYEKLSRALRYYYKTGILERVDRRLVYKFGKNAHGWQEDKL
To be noted: protein: recombinant; tags: N-terminal GST; dsDNA, one strand shown. The method in brief: as §1

For the next assay, the target named is T12, ETV3 (Homo sapiens, UniProt P41162-2 1-143).
T12 sequence: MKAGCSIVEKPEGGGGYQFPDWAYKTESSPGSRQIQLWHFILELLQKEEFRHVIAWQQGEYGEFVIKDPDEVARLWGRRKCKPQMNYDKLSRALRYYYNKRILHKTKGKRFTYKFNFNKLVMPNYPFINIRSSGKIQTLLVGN
Particulars: protein: recombinant; tags: N-terminal GST; dsDNA, one strand shown. The gist of the method:
as §1

A further assay has as its target ETV6 (Homo sapiens, UniProt P41212 1-452). To be noted: protein: recombinant; tags: N-terminal GST; dsDNA, one strand shown. The gist of the method: as §1

Sequence of HSF1 (Q00613 whole entry): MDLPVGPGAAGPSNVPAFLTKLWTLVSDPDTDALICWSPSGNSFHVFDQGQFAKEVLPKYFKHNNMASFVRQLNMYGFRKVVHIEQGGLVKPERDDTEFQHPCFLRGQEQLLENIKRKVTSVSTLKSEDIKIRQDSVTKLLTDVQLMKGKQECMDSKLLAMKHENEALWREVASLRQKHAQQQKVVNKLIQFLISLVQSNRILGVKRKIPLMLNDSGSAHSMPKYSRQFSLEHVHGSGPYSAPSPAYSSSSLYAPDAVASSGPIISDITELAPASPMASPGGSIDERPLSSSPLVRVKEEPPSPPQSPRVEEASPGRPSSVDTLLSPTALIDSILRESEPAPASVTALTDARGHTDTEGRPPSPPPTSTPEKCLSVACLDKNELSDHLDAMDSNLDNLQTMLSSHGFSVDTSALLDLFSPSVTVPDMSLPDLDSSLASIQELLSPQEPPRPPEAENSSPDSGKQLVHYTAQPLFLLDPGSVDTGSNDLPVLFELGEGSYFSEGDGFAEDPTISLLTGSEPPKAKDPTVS
Sequence of ETV5 (P41161 whole entry): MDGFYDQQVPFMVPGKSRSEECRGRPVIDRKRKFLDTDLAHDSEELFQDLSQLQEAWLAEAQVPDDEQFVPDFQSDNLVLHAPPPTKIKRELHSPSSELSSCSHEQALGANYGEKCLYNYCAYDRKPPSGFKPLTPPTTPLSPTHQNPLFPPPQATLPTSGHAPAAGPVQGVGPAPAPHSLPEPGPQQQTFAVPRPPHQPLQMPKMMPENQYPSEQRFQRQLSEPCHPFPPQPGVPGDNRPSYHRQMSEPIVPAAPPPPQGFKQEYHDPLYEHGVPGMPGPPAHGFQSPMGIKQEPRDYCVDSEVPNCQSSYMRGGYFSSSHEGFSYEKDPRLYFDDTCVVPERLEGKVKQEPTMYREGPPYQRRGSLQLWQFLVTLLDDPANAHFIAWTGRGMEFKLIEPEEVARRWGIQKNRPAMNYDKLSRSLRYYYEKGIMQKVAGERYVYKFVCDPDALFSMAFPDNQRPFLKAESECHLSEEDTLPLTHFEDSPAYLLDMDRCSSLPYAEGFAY
Sequence of CRX (O43186 whole entry): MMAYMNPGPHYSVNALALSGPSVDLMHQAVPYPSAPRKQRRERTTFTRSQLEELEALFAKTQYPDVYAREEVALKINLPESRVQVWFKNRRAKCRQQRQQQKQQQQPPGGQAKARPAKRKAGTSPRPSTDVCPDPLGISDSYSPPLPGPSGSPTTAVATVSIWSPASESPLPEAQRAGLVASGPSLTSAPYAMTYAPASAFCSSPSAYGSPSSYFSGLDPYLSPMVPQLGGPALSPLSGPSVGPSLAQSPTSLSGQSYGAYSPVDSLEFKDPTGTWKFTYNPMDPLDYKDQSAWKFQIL
Sequence of ETV6 (P41212 whole entry): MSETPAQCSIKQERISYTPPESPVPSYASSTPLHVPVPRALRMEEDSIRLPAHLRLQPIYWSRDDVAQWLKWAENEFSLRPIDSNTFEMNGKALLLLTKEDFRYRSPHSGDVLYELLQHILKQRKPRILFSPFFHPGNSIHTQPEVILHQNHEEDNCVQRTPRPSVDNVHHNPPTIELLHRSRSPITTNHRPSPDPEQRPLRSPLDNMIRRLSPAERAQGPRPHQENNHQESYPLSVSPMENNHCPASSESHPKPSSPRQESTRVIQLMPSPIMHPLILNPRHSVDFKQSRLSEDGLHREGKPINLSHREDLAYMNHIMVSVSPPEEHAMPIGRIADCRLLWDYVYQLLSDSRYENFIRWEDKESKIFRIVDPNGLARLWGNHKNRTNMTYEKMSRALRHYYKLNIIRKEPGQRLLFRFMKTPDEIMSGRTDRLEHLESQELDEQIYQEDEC
Sequence of ETV1 (P50549 whole entry): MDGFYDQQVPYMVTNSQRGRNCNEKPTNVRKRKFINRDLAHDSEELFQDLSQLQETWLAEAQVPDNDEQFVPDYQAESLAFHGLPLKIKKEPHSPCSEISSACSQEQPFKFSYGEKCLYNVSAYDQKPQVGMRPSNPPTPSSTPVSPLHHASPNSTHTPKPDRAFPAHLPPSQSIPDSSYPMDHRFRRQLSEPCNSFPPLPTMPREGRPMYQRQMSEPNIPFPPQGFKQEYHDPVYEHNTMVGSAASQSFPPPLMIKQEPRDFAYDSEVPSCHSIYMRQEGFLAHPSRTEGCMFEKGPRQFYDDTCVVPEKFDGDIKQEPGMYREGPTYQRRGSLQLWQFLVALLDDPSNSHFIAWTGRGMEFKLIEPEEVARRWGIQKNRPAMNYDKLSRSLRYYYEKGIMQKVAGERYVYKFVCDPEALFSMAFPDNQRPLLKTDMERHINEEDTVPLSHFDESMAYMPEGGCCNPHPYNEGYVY
Sequence of ELF4 (Q99607 whole entry): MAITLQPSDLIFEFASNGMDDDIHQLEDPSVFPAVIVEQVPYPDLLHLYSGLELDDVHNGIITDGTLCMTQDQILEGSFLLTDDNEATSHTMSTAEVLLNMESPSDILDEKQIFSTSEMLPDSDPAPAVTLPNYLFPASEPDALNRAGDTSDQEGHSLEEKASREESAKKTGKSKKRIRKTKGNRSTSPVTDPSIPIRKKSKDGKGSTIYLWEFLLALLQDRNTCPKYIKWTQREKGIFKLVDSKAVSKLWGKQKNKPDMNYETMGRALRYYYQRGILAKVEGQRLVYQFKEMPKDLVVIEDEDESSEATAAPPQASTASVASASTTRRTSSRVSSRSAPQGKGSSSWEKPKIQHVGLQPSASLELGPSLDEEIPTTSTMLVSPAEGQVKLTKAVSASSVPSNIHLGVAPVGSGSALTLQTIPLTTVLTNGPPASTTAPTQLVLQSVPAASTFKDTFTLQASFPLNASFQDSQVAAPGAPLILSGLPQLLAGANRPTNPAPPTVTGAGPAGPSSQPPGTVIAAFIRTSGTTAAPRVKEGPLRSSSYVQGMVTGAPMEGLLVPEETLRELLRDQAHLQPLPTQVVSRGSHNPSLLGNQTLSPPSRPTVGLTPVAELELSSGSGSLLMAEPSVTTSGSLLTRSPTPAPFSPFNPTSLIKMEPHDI

Regarding AATGTC, the binding signal in the assay with FEV was 1.19 fold enrichment (6-mer frequency, TF over GST control); in the assay with ETV5, 1.23 fold enrichment (6-mer frequency, TF over GST control); in the assay with HSF1 it was 1.14 fold enrichment (6-mer frequency, TF over GST control); in the assay with SPIC it was 1.41 fold enrichment (6-mer frequency, TF over GST control); in the assay with ELF4, 1.21 fold enrichment (6-mer frequency, TF over GST control); in the assay with ELK4, 1.32 fold enrichment (6-mer frequency, TF over GST control). Also, the binding signal with ETV2 was 1.15 fold enrichment (6-mer frequency, TF over GST control); with ELF3 it was 1.36 fold enrichment (6-mer frequency, TF over GST control); with CRX, 1.04 fold enrichment (6-mer frequency, TF over GST control); with ETV1, 1.14 fold enrichment (6-mer frequency, TF over GST control); in the assay with ERF, 1.17 fold enrichment (6-mer frequency, TF over GST control); in the assay with ETV3L, 1.22 fold enrichment (6-mer frequency, TF over GST control). For the same sequence, the binding signal with ETS2 is 1.27 fold enrichment (6-mer frequency, TF over GST control); with SPDEF it was 1.36 fold enrichment (6-mer frequency, TF over GST control); in the assay with ETV7, 1.23 fold enrichment (6-mer frequency, TF over GST control); in the assay with ELF5 it was 1.38 fold enrichment (6-mer frequency, TF over GST control); with ETV3, 1.23 fold enrichment (6-mer frequency, TF over GST control); with ETV6 it was 1.21 fold enrichment (6-mer frequency, TF over GST control).
